Shown are actives, neighbours in structure and some others; about 11% of the full set was active somewhere.
NIH3T3 tox – Cytotoxic Profiling in NIH 3T3 Cell Line of Diverse Libraries Using Quantitative High-Throughput Screening; NIH 3T3 viability, CellTiter-Glo ATP luminescence, 48-72 h; Potency, µM (top dose mostly 96.7 µM), for the others: at the highest dose activity change, negative = cytotoxicity, most hits filed as inhibitors; 94,000 tested, 4.3% active; further: nearly all actives have a fitted effect of over 55% in size
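Cytotoxicity is measured as loss of cellular ATP: NIH 3T3 cells (400/well) are exposed to compound for 48 or 72 hr at 37 °C, then CellTiter-Glo luminescence is imaged after 10 min at room temperature.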
Luciferase inh – Firefly luciferase inhibition profiling of diverse chemical library using quantitative high-throughput screening. purified P. pyralis luciferase, luminescence, biochemical. Potency, µM (titrated, usually from 115 µM), actives largely listed as inhibitors. AID 1347043, 2019. 76,000 tested, 2.5% active. Luciferin 4-monooxygenase (Photinus pyralis), P08659; further: nearly all actives have a fitted effect of over 65% in size
Target sequence (P08659 whole entry, looked up): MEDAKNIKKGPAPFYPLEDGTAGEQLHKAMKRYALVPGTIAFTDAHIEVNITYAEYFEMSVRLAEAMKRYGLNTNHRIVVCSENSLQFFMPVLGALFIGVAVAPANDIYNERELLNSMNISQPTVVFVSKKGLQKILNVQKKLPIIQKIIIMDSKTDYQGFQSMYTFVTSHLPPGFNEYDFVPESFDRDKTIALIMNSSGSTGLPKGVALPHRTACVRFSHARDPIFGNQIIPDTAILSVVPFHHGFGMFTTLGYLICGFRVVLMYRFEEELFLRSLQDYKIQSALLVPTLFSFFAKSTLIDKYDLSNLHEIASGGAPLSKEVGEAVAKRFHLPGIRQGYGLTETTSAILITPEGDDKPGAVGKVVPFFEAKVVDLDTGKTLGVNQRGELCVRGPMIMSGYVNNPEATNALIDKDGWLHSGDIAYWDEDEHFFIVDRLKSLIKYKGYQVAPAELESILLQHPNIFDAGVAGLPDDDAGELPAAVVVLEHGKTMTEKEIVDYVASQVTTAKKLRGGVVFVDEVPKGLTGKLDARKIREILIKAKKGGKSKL
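Purified 10nM P. pyralis luciferase with 10uM D-luciferin and 10uM ATP in 50mM Tris acetate pH 7.5, 10mM Mg acetate, 0.01% Tween-20, 0.05% BSA. qHTS titration; luminescence read by CCD imager.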
hNpr1 antagonist – Natriuretic polypeptide receptor (hNpr1) antagonism - Primary qHTS. Atrial natriuretic peptide receptor 1 (Homo sapiens), P16066. HEK293 hNpr1 GloSensor cGMP, ANP-stimulated luminescence. Potency, µM (titrated, usually from 46.3 µM), without a hit: top-dose activity change, negative = inhibition, usual class: inhibitors. 76,000 tested, 1.6% active; calls by dose curve; further: nearly all actives have a fitted effect of over 60% in size
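Compound pre-incubated 30 min at room temperature on GloSensor-loaded HEK293 cells stably carrying hNpr1 and the pGS-40F cGMP biosensor. Stimulation uses hNppA at 0.1 nM final; luminescence is taken at baseline and 20 min post-agonist.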
HEK293 tox – Cytotoxic Profiling in HEK 293 Cell Line of Diverse Libraries Using Quantitative High-Throughput Screening; AID 1345083, 2018; HEK 293 viability, ATP luminescence (CellTiter-Glo), 48-72 h; 94,000 tested, 6.6% active; Potency, µM (series often up to 115 µM), without a hit: top-dose activity change, negative = cytotoxicity, usual class: inhibitors; further: nearly all actives have a fitted effect of over 60% in size
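qHTS cytotoxicity; HEK 293, 250 cells/well; compound pinned; 48 or 72 hr, 37 degree Celsius, 5% CO2, 95% humidity; CellTiter-Glo, 10 min RT; luminescence (ATP).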
Active calls of the source: *; [ ] = another dose, or the depositor's remark. Unless noted, the call rests on the fitted dose curve; in most records, active means well fitted curve in the direction sought with a large enough effect; inconclusive means small, poorly fitted or top-dose-only effect, or another doubt; inactive means no such curve, though single readings can be large; an effect the other way counts as inactive or inconclusive. On the % scale 0 is the no-effect control and ±100 the full control effect; potency means the concentration at half of the fitted maximal effect.

How did Cn1cnc2cc(-c3ccc(N4CCOCC4)cc3)cc(C(=O)NCc3cccnc3)c21 do in these assays?
NIH3T3 tox: 89.1µM*; Luciferase inh: inactive; hNpr1 antagonist: -0.9%[70.6 µM]; HEK293 tox: 1.2%[172 µM]

Results for COc1ccc(NC(=O)C2CCc3nnc(C4CCN(C(C)=O)CC4)n32)cc1 (centres undefined) ?
NIH3T3 tox: -17.3%[138 µM]; HEK293 tox: -18.8%[172 µM]

What do the screens show for `Cc1nn(Cc2ccccc2)c(C)c1[C@@H]1C=C[C@@H](NC(=O)c2ccco2)C1`?
NIH3T3 tox: inconclusive; Luciferase inh: inactive; hNpr1 antagonist: -1.5%[70.6 µM]; HEK293 tox: 70.8µM*

Results for O=C(c1cccnc1)N1CCC(c2nnc3n2C(C(=O)N2CCN(c4ncccn4)CC2)CC3)CC1 (centres undefined) ?
NIH3T3 tox: inactive; HEK293 tox: inactive

What do the screens show for `O=C(NCc1ccccc1F)c1nc2sccn2c1-c1ccc(F)cc1`?
NIH3T3 tox: -17.7%; HEK293 tox: 0.9%

What do the screens show for `Cn1nccc1-c1ccc2ncn(-c3ccc(F)cc3F)c(=O)c2n1`?
NIH3T3 tox: inconclusive; Luciferase inh: inactive; hNpr1 antagonist: 2.3%[70.6 µM]; HEK293 tox: 63.1µM*

Results for Cc1ccc(C2NC(=O)N(CC(=O)Nc3ccc4c(c3)OCO4)C3=C2C(=O)OC3)cc1 (centres undefined) ?
NIH3T3 tox: -25.7%; Luciferase inh: inactive; hNpr1 antagonist: 1.8%; HEK293 tox: inconclusive

Results for O=C(c1ccc2ncccc2c1)N1CCC2(CC1)CC(CO)N(C(=O)c1ccccc1)C2 (centres undefined) ?
NIH3T3 tox: -16.4%; Luciferase inh: inactive; hNpr1 antagonist: 1.6%; HEK293 tox: inactive

What do the screens show for `CCN1C(=O)C2CC3(CCN(C(=O)c4cccn4C)CC3)CN2C1=O` (centres undefined)?
NIH3T3 tox: -9.7%; HEK293 tox: 4.1%

Results for COc1ccc(-c2nc3cc(C)ccc3cc2CN2CCC(N(C)C)C2)cc1 (centres undefined) ?
NIH3T3 tox: inconclusive; Luciferase inh: inconclusive; hNpr1 antagonist: 1.9%; HEK293 tox: inconclusive

How did Fc1ccccc1-c1noc(-c2ncn3c2COC(c2ccccc2Cl)C3)n1 (centres undefined) do in these assays?
NIH3T3 tox: inconclusive; Luciferase inh: 15.8µM*; hNpr1 antagonist: -11.9%; HEK293 tox: inconclusive

Results for CC(C)(C)c1ccc(-c2cc(C[C@H]3CNCC[C@H]3CC(=O)Nc3nccs3)no2)cc1 ?
NIH3T3 tox: 8.91µM*; Luciferase inh: inactive; hNpr1 antagonist: 1.9%; HEK293 tox: inconclusive

Results for O=C(CCc1c[nH]c2ccccc12)N1CCC(Cc2nc(-c3ccncc3)n[nH]2)CC1 ?
NIH3T3 tox: inconclusive; HEK293 tox: -28.6%

What do the screens show for `O=C(C1CCCC1)N1CCCC(n2cc(-c3nc(-c4ccccc4)no3)nn2)C1` (centres undefined)?
NIH3T3 tox: inconclusive; Luciferase inh: inconclusive; hNpr1 antagonist: 12.6µM*; HEK293 tox: inconclusive

How did Cc1ccsc1CN1CCC(Oc2ccccc2-c2nc(-c3ccncc3)no2)C1 (centres undefined) do in these assays?
NIH3T3 tox: 31.6µM*; Luciferase inh: inconclusive; hNpr1 antagonist: -22.6%; HEK293 tox: 25.1µM*

Results for COc1ccc(CN2CCC3(C2)C(=O)N(Cc2ccccc2)c2ccccc23)cc1 (centres undefined) ?
NIH3T3 tox: 35.5µM*; Luciferase inh: inactive; hNpr1 antagonist: inconclusive; HEK293 tox: 39.8µM*

Results for Cc1nnc(-c2cc(-c3ccccc3Oc3ccccc3)ccn2)n1C ?
NIH3T3 tox: inconclusive; Luciferase inh: inactive; hNpr1 antagonist: 3.9%[70.6 µM]; HEK293 tox: 89.1µM*

What do the screens show for `COc1ccc2nc([C@H]3CCN(Cc4ccc(C(=O)O)cc4)C3)[nH]c2c1`?
NIH3T3 tox: -5.0%[174 µM]; Luciferase inh: inconclusive; hNpr1 antagonist: 6.1%[70.6 µM]; HEK293 tox: -1.5%[172 µM]

How did COCCNC(=O)c1nc2sccn2c1-c1ccc(C)cc1 do in these assays?
NIH3T3 tox: -32.9%[138 µM]; HEK293 tox: inconclusive

Results for CC(C)(C)c1ccc(NC(=O)O[C@@H]2CO[C@H]3[C@@H]2OC[C@@H]3Nc2nccc(-c3ccc(-c4ccccc4)cc3)n2)cc1 ?
NIH3T3 tox: 39.8µM*; Luciferase inh: inactive; hNpr1 antagonist: 0.4%; HEK293 tox: 28.2µM*

Results for Cc1nn(-c2ccc(C(F)(F)F)cc2)c(C)c1[C@@H]1C=C[C@@H](NCc2ccc(N(C)C)cc2)C1 ?
NIH3T3 tox: 11.2µM*; Luciferase inh: inactive; hNpr1 antagonist: -16.4%; HEK293 tox: 20µM*
